Laboratory results from PubChem BioAssay (NCATS).
Records with an inconclusive call do not appear. Calls of active or inactive are those of the source. Calls follow the shape of the dose curve; as a rule, active = well fitted curve in the direction sought with a large enough effect; inconclusive = small, poorly fitted or top-dose-only effect, or another doubt; inactive = no such curve, though single readings can be large; an effect the other way counts as inactive or inconclusive.

Legend:
[1] = molecular target: Protein phosphatase 1D (Homo sapiens) (UniProt O15297); assay: RapidFire Mass Spectrometry qHTS Assay for Modulators of WT P53-Induced Phosphatase 1 (WIP1) (AID 1347424);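 also: amount of dephosphorylated VEPPL-S-QETFS peptide product formed by WIP1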; also: potency is read from the fitted curve at half-maximal effect
Chain of Protein phosphatase 1D (Homo sapiens) (O15297 whole entry, looked up): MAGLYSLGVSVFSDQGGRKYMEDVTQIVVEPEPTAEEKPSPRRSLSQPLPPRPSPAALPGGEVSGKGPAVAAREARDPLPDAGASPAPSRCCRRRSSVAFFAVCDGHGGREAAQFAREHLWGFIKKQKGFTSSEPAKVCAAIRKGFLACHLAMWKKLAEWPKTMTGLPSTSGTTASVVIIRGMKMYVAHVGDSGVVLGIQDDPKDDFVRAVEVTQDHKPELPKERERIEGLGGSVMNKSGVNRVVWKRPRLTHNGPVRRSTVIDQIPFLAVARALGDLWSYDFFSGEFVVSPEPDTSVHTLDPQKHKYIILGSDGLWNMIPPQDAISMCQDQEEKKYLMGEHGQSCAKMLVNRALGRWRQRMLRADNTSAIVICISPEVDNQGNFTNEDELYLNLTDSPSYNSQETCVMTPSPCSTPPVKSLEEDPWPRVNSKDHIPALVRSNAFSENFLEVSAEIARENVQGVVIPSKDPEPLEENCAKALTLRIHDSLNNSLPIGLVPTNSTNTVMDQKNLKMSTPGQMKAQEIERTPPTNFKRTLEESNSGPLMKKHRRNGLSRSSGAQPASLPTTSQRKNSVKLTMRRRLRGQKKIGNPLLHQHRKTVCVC
Method in brief: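 Mass-spectrometric measurement of dephosphorylated peptide after a 5 min room-temperature reaction of 10 nM WIP1 with 2 uM phosphopeptide, following 1 h compound preincubation in 30 mM MgCl2 buffer.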

[2] = molecular target: Protein phosphatase 1D (Homo sapiens) (UniProt O15297); assay: Rhodamine-PBP qHTS Assay for Modulators of WT P53-Induced Phosphatase 1 (WIP1) (AID 1347425)
Method in brief: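 5 nM WIP1 + 10 uM Rh-PBP, 50 mM Tris pH 7.5, 30 mM MgCl2, 1 mM TCEP, 0.1 mM EGTA, BSA; cpds pinned, 1 hr RT; + 10 uM phosphopeptide; fluorescence 1-min reads x 11 min; delta = f1 - f0.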

[3] = molecular target: Calcium and integrin-binding protein 1 (Homo sapiens) (UniProt Q99828); assay: Primary qHTS for Identification of Calcium Integrin Binding Protein 1 (CIB1) Competitor (AID 1508620);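 also: GST tagged CIB1 binding a fluorescein labelled alphaIIb integrin peptide tracer; top concentration of the series differs between compounds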
Chain of Calcium and integrin-binding protein 1 (Homo sapiens) (Q99828 whole entry, looked up): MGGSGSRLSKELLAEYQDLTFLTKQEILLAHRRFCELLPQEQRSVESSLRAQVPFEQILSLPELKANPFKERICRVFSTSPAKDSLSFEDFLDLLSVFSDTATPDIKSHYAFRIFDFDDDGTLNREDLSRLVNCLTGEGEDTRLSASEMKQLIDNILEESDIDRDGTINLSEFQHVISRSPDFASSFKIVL
Method in brief: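 Fluorescence polarization competition: CIB1-GST (1 uM final) preincubated with compound 15 min at room temperature, then FITC-labeled alphaIIb peptide (100 nM final) added for another 15 min. Polarization read at Ex 480/Em 540.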

[4] = Primary qHTS for inhibitors of La Crosse Virus (LACV) - induced cell death in SH-SY5Y cells (AID 1508616);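 also: top concentration of the series differs between compounds; higher means more rescue of cells from virus-induced death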
Method in brief: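 Screening measures cell viability in LACV-infected SH-SY5Y cultures. Compound was added before virus (0.01 MOI), and ATP was detected by luminescence 6 days later.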

Measured: Potency

NC(=NCCCCCCN=C(N)/N=C(\N)Nc1ccc(Cl)cc1)/N=C(\N)Nc1ccc(Cl)cc1
inactive: [1] | [2] | [3]

CCN1CCN(c2cc3c(cc2F)c(=O)c(C(=O)O)cn3C2CC2)CC1
inactive: all assays above

COc1ccc(CN2CCN(C(c3ccc(F)cc3)c3ccc(F)cc3)CC2)c(OC)c1OC
inactive: all assays above

COc1cc(NS(C)(=O)=O)ccc1Nc1c2ccccc2nc2ccccc12
inactive: [4]

CCCOC(C(=O)OC1CCN(C)CC1)(c1ccccc1)c1ccccc1
inactive: all assays above

CCOc1ccc(Cc2nccc3cc(OCC)c(OCC)cc23)cc1OCC
inactive: all assays above

CCN(CC)CCOc1ccc(C(O)(Cc2ccc(Cl)cc2)c2ccc(C)cc2)cc1 (stereo unspecified)
inactive: [1] | [2] | [3]

C[C@]12CC[C@H]3[C@@H](CCC4=CC(=O)CC[C@@]43C)[C@@H]1CC[C@@H]2C(=O)CO
inactive: [1] | [2] | [3]

Cc1c(C)n(CCN(C)C)c2ccc(C(=O)OCCN(C)C)cc12
inactive: all assays above

C#C[C@]1(OC(C)=O)CC[C@H]2[C@@H]3CCC4=C[C@@H](OC(C)=O)CC[C@@H]4[C@H]3CC[C@@]21C
inactive: all assays above

C[C@]12CC[C@@H]3c4ccc(O)cc4CC[C@H]3[C@@H]1C[C@@H](O)[C@@H]2O
inactive: [1] | [2] | [3]

Oc1c(Cl)cc(Cl)cc1Sc1cc(Cl)cc(Cl)c1O
active: [1] 12.6 µM
inactive: [4] | [3]

COc1ccc(CCN2CCC(Nc3nc4ccccc4n3Cc3ccc(F)cc3)CC2)cc1
inactive: all assays above

C[C@H]1[C@H](NC(=O)/C(=N/OC(C)(C)C(=O)O)c2csc(N)n2)C(=O)N1S(=O)(=O)O (stereo in doubt)
inactive: all assays above

COc1cc(-c2ccc(=O)[nH]n2)ccc1OC(F)F
inactive: all assays above

C[C@]12CCC(=O)C=C1CC[C@H]1[C@@H]3CC[C@](O)(C(=O)CO)[C@@]3(C)C[C@H](O)[C@@]12F
inactive: all assays above

Oc1ccc(Cl)cc1Sc1cc(Cl)ccc1O
inactive: [4]

CCCCCCCCCCOCC(O)CN (stereo unspecified)
inactive: [2] | [4] | [3]

CCCCCCCCCCCCCCNCCO
inactive: all assays above

C[n+]1c2cc(N)ccc2cc2ccc(N)cc21 (tested in a mixture with another compound)
inactive: [2] | [4]
